This passage reports outcome and activity change, negative = cytotoxicity results from PubChem BioAssay AID720697 (Broad Institute, 2013).

Potency and affinity values are given separately. Results filed as inconclusive are left out. Where a call stands in place of a potency, no number is given. Values without a mark were called inactive. Activity calls are given as the source filed them.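 Rule for the calls: active = signal loss with fitted half-maximal concentration at or below twice the top valid tested dose in every test run; inconclusive = runs disagree, flat 30 to 70% signal loss, or poor fit; inactive = all runs flat, opposite direction, or potency beyond limit.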

The nature of the experiment: HEK293T cytotoxicity, dose response, cytotoxicity control for miR-122 modulator project, cell-based, inhibitor set, cherry-pick, set 2 (AID 720697). As to conditions: HEK293T viability, CellTiter-Glo luminescence, 48 h; series mostly up to 26 µM. Background: ATP-based viability assays read luminescence as a measure of living cells.
As to `NC(=O)c1cn(-c2ccccc2)nc1-c1cc2ccccc2oc1=O`, the result was inactive.

With `O=C(Nc1ccc(CN2CCOCC2)cc1)c1ccc(-c2ccc(Cl)cc2Cl)o1`, the result was inactive.

For `COc1cccc(C(=O)Nc2ccc3c(c2)C(=O)N(C)[C@H]2CC[C@H](CC(=O)NCc4ccc(F)cc4)O[C@@H]2CO3)c1`, the outcome was inactive.

On to `CN1C(=O)c2cc(NC(=O)c3cccc(F)c3)ccc2OC[C@H]2O[C@H](CC(=O)N3CCc4ccccc4C3)CC[C@@H]21`, for which the outcome was inactive.

On to `CO[C@H]1CN(C)C(=O)c2cc(NC(C)=O)ccc2OC[C@@H](C)N(C(=O)CC2CC2)C[C@H]1C`, for which the result was inactive.

Turning to `CN1C(=O)c2cc(NC(=O)Cc3ccccc3)ccc2OC[C@@H]2O[C@@H](CC(=O)NCc3ccc(Cl)cc3)CC[C@H]21`, the compound was classed as inactive.

Turning to `Cc1ccc(-c2ccc3c(c2)O[C@H](CN(C)C(=O)CC2CC2)[C@H](C)CN([C@H](C)CO)S3(=O)=O)cc1`, the call was inactive.

Turning to `C[C@@H]1CN([C@H](C)CO)C(=O)c2cc(-c3cncnc3)cnc2O[C@H]1CN(C)Cc1ccc(Oc2ccccc2)cc1`, the compound was called inactive.

Regarding `COc1ccc(NS(=O)(=O)c2ccc(NC(=O)C(C)(C(F)(F)F)C(F)(F)F)cc2)nn1`, the compound was called inactive.

Regarding `C[C@@H]1CN([C@H](C)CO)S(=O)(=O)c2ccc(C3=CCCCC3)cc2O[C@@H]1CN(C)C(=O)Cc1ccncc1`, the compound was classed as inactive.

With `CN1C(=O)c2cc(NC(=O)c3cc(F)cc(F)c3)ccc2OC[C@@H]2O[C@@H](CC(=O)O)CC[C@@H]21`, the compound was classed as inactive.

Consider `COc1ccc(-c2nc(NC(=O)CSc3nnc(C)s3)ns2)cc1`, for which the compound was classed as inactive.

As to `CN1C(=O)c2cc(NC(=O)Nc3cccc(Cl)c3)ccc2OC[C@@H]2O[C@H](CC(=O)NCCc3ccncc3)CC[C@H]21`, the result was inactive.

As for `COCC(=O)Nc1ccc2c(c1)C(=O)N(C)[C@H]1CC[C@@H](CC(=O)NCCCN(C)C)O[C@@H]1CO2`, the call was inactive.

On to `Cc1cc(C(=O)Nc2ccc3c(c2)C(=O)N(C)[C@H]2CC[C@H](CC(=O)N[C@H](C)c4ccccc4)O[C@H]2CO3)no1`, for which the compound was classed as inactive.

Turning to `Cc1ccc(C(=O)n2nc(-c3ccccc3)nc2NCc2ccco2)cc1`, the compound was classed as inactive.

Regarding `O=C(CSc1nc2ccccc2s1)N1CCOCC1`, the result was inactive.

Consider `COc1cc(N)c(Cl)cc1NC(=O)c1ccccc1`, for which the call was inactive.

For the compound `COc1ccc2[nH]c(C(=O)O)c(NS(=O)(=O)c3ccc(Cl)s3)c2c1`, the compound was called inactive.

Consider `CN1C(=O)c2cc(NC(=O)c3cccs3)ccc2OC[C@H]2O[C@H](CC(=O)NCC(F)(F)F)CC[C@H]21`, for which the outcome was inactive.

Consider `C[C@H](CO)N1C[C@H](C)[C@H](CN(C)S(=O)(=O)c2cccc(F)c2)Oc2ncc(C#CC3CCCCC3)cc2C1=O`, for which the outcome was inactive.

On to `O=C(COC(=O)c1ccccc1)Nc1cc(Cl)ccc1Oc1ccccc1`, for which the compound was classed as inactive.

Consider `C/C=C/c1ccc([C@H]2[C@@H](CO)N(C(=O)COC)[C@H]2CNC(=O)CC)cc1`, for which the outcome was inactive.

`CNC(=O)C[C@@H]1CC[C@H]2[C@@H](COc3ccc(NC(=O)c4cccc(OC)c4)cc3C(=O)N2C)O1`: the call was inactive.

For `CCc1ccccc1NC(=O)CN(C)C(=O)Cn1ncc(Cl)c(Cl)c1=O`, the activity change, negative = cytotoxicity is -65.2% [at 6 µM].

As for `O=C(N/N=C/c1ccco1)c1cccc(N2CCCC2=O)c1`, the outcome was inactive.

For `C[C@H]1CN([C@@H](C)CO)C(=O)c2cc(-c3ccc(C#N)cc3)cnc2O[C@H]1CN(C)C(=O)Nc1ccc(C(F)(F)F)cc1`, the compound was classed as inactive.

With `COc1cccc(CNC(=O)C[C@@H]2CC[C@H]3[C@H](COc4ccc(NS(=O)(=O)c5ccccc5F)cc4C(=O)N3C)O2)c1`, the outcome was inactive.

As for `COc1cccc(-c2ccc3c(c2)O[C@H](CN(C)C(=O)C2CCOCC2)[C@H](C)CN([C@H](C)CO)S3(=O)=O)c1`, the compound was classed as inactive.

Consider `CN1C(=O)c2cc(NC(=O)c3cccc(F)c3)ccc2OC[C@@H]2O[C@H](CC(=O)O)CC[C@H]21`, for which the call was inactive.

Turning to `CCNC(=O)C[C@H]1CC[C@@H]2[C@@H](COc3ccc(NC(=O)Nc4cccc(Cl)c4)cc3C(=O)N2C)O1`, the result was inactive.

On to `COCCN(C[C@H]1[C@H](c2ccccc2)[C@@H](CO)N1C(=O)C1CCC1)C(C)=O`, for which the compound was called inactive.

Take `CCOc1cc(C(=O)NC(C)COC)cc(OCC)c1OCC` (centres undefined): the result was inactive.

Take `Cc1cccc(-n2ncc(Cl)c(Cl)c2=O)c1`: the activity change, negative = cytotoxicity was -3.19% [at 6 µM].

Regarding `O=C(Nc1ccccc1)N1CCCCN2[C@@H](CO)[C@H](c3ccc(C4=CCCCC4)cc3)[C@@H]2C1`, the result was inactive.

As to `COc1cccc(-c2nc(NCCN3CCOCC3)c3ccccc3n2)c1O`, the compound was classed as inactive.

As to `CN1C(=O)c2cc(NC(=O)c3cccc(F)c3)ccc2OC[C@H]2O[C@@H](CC(=O)O)CC[C@H]21`, the call was inactive.

As for `CN(C[C@@H]1[C@@H](c2ccccc2)[C@H](CO)N1C(=O)C1CCC1)C(=O)c1ccccn1`, the call was inactive.

As for `CC(=O)Nc1ccc2c(c1)C(=O)N(C)[C@H]1CC[C@H](CC(=O)NC3CCCCC3)O[C@@H]1CO2`, the result was inactive.
